Source: PubChem BioAssay (National Center for Advancing Translational Sciences (NCATS))
Sampled rows, rich in hits. Any-hit rate of the full collection: about 1.1%.
PI4K2A inh – qHTS for small molecular inhibitors of PI4K2A | Phosphatidylinositol 4-kinase type 2-alpha (Homo sapiens), Q9BTU6 | purified PI4K2A, ADP-Glo luminescence, 1 h; hits give low values | activity change, negative = inhibition, % at 76.9 µM | actives 0.13% (n = 420,000) | AID 1346378, 2018; in the data active = activity change below about -50%; inconclusive = mostly about -30% to -49%;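 note: -100% = wells without enzyme as full effect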
Target sequence (Q9BTU6 whole entry, looked up): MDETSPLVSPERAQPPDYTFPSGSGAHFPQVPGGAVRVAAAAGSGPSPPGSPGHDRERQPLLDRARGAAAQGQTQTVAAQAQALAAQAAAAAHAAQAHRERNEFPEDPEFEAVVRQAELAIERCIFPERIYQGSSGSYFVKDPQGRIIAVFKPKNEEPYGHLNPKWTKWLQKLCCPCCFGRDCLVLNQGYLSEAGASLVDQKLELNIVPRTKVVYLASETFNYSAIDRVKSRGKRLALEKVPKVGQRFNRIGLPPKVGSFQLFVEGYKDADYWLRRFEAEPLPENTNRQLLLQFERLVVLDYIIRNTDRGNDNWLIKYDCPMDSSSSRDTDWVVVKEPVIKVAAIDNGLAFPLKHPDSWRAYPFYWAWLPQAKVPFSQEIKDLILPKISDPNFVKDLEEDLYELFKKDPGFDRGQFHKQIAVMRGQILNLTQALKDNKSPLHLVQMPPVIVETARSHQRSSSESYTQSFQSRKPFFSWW
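Compounds are screened against recombinant PI4K2A using PI as substrate and ATP, the latter dispensed at 300 microM. Reactions run one hour at ambient temperature before ADP-Glo detection; full inhibition defined by wells lacking enzyme.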
rTrxR1 inhibitor – qHTS Assay for Inhibitors of Mammalian Selenoprotein Thioredoxin Reductase 1 (TrxR1): qHTS; recombinant rTrxR1, NADPH fluorescence consumption, selenite substrate; AID 588453, 2011; actives 1% (n = 390,000); Potency, µM (doses to about 114 µM), without a hit: at the highest dose activity change, negative = inhibition, hits mostly inhibitors; Thioredoxin reductase 1, cytoplasmic (Rattus norvegicus), O89049; note: potency is the fitted concentration of half-maximal effect; nearly all actives have a fitted effect of over 65% in size
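Rat TrxR1 (90 nM in the dispensed reagent) was pre-reduced with 400 uM NADPH for 5 min at room temperature, then incubated with compound for 15 min. After 400 uM selenite was added, NADPH fluorescence (Ex 340/Em 450 nm) was followed for 8 min.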
a7 integrin act – qHTS for Activators of Integrin-Mediated Alleviation for Muscular Dystrophy; actives 0.064% (n = 350,000); Potency, µM (series often up to 38.3 µM), for inactives: top-dose activation, usual class: activators; AID 624291, 2012; alpha7betagal myoblasts, beta-gal FDG fluorescence, 48 h;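 note: potency is the fitted concentration of half-maximal effect; 100% = response of the positive control SU9516; nearly all actives have a fitted effect of over 60% in size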
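Alpha7betagal+/- myoblasts (passage 13) were plated 16-24 hr, then exposed to compounds (1:260 dilution of DMSO stock) for 48 hours at 37C. After MPER lysis, β-galactosidase reporter activity was read as FDG fluorescence (ex 480/em 540) after 30 minutes.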
GALK inh – qHTS Assay for Inhibitors of Human Galactokinase (GALK) | Potency, µM (titrated, usually from 57.5 µM), for the others: at the highest dose activity change, negative = inhibition, usual class: inhibitors | Purified GALK, Kinase-Glo residual ATP luminescence | actives 0.007% (n = 270,000); note: potency is the fitted concentration of half-maximal effect
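The enzyme phosphorylates galactose (100 uM) using ATP (35 uM); inhibition is detected as higher residual ATP, quantified by bioluminescence after 1 h reaction at room temperature, pH 8.0.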
LDHA inh – qHTS assay for inhibitors of human lactate dehydrogenase | purified LDHA, NADH/diaphorase-resazurin fluorescence; hits give low values | activity change, % (values are at about 110 or 230 µM) | actives 0.15% (n = 480,000) | AID 1347041, 2019; in the data active = activity change below about -30%; inconclusive = mostly about -25% to -30%;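 note: plate controls were DMSO wells for no effect and wells without enzyme for full effect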
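LDH5 2 nM; NADH 0.06 mM, pyruvate 0.2 mM; 200 mM Tris pH 7.4, EDTA, Tween-20; 5 min RT. Detection: diaphorase 0.133 mg/mL + resazurin 37 µM, fluorescence ex540/em590 at 0 and 20 min; normalized to enzyme-free and DMSO wells.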
TrxR1 substrate – qHTS Assay for Substrates of Mammalian Selenoprotein Thioredoxin Reductase 1 (TrxR1): qHTS | Thioredoxin reductase 1, cytoplasmic (Rattus norvegicus), O89049 | purified TrxR1 substrate turnover, NADPH consumption readout | Potency, µM (doses to about 114 µM), inactives show at the highest dose activity change, negative = substrate turnover | actives 0.01% (n = 390,000); note: potency is the fitted concentration of half-maximal effect; nearly all actives have a fitted effect of over 50% in size
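Rat TrxR1, dispensed at 90 nM, was prereduced with 400 uM NADPH (final) for 5 min at ~22 deg C, then incubated with compound 15 min before 400 uM selenite. A first-read NADPH fluorescence drop versus no-compound background flagged substrates.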
* = called active by the depositor; u = inconclusive; x = no result given; ! = repeats disagree; [ ] = remark or other dose. Unless noted, calls come from the whole dose curve; as a rule, active = well fitted curve in the direction sought with a large enough effect; inconclusive = small, poorly fitted or top-dose-only effect, or another doubt; inactive = no such curve, though single readings can be large; an effect the other way counts as inactive or inconclusive. Unless noted, % is set by controls: 0 for no effect and ±100 for the full control effect.

SMILES | PI4K2A inh | rTrxR1 inhibitor | a7 integrin act | GALK inh | LDHA inh | TrxR1 substrate
CSCC[C@H](NC(=O)Cc1ccccc1)c1nc2ccccc2[nH]1 | x | x | x | x | -6 | x
Cc1ccc(C(=O)/C=C/c2ccc(-c3cc(Cl)ccc3Cl)o2)cc1 | x | x | x | x | 14 | x
O=Cc1ccc2oc3nc4n(c(=O)c3c(=O)c2c1)CCCS4 | -62* | 4% | -11% | 0% | -12 | 10%[57.1 µM]
C=C(C)Cn1c(N(C)C)nc2c1c(=O)[nH]c(=O)n2C | x | x | x | x | -6 | x
Cc1ccc(S(=O)(=O)/N=C(/Nc2ccccc2C)c2ccccc2)cc1 | -1 | 9%[57.1 µM] | 10% | x | -8 | 8%[57.1 µM]
Cc1cc(Cl)c2cccc(C(F)(F)F)c2n1 | x | x | x | x | 4 | x
CC12C=CC3(CN(Cc4ccccc4)C(=O)C3C1C(=O)NCc1ccco1)O2 (stereo unspecified) | -4 | 56µM* | 10% | -1% | 11 | 8%
Brc1ccc(C=C2C=c3ccccc3=C2)cc1 | x | 35µM* | x | x | 0 | -3%
CC(=O)Nc1ccc(NC(=O)CSc2ccc(-c3ccco3)nn2)cc1 | -16 | u | -1% | -1% | -7 | 21%
Cc1cccc(NC(=O)Nc2c[nH]c(=O)[nH]c2=O)c1 | x | x | x | x | -6 | x
COc1ccc(C=NNc2ccc(S(=O)(=O)Nc3ccccc3C(=O)O)cc2[N+](=O)[O-])c(OC)c1 | -3 | 1% | 9% | x | -71* | -9%
CC/C(=C\C(=O)c1ccncc1)Nc1ccc(O)cc1 | -50* | 7%[57.1 µM] | 19% | 6% | 20 | 4%[57.1 µM]
O=C(CC(Sc1ccc(Br)cc1)C(=O)O)c1ccc(F)cc1 (stereo unspecified) | -18 | 28µM* | -61% | 4% | -5 | 2%
O=C(c1ccccc1)C1CN(Cc2ccccc2)CCC1(O)c1ccccc1 (stereo unspecified) | 8 | 7.1µM* | -35% | 10% | 3 | 9%
CC(=O)NCc1ccc(-c2nc3ccccc3s2)cc1 | -11 | 18% | -15% | 1% | 3 | 5%
CN1CCOC(CNCc2cnc(C(C)(C)C)s2)C1 (stereo unspecified) | x | x | x | x | 8 | x
Cc1ccsc1CNC(=O)Cc1c(F)cccc1Cl | x | x | x | x | 3 | x
CC(OC(=O)/C=C/c1cccc2ccccc12)C(=O)NC(N)=O (stereo unspecified) | x | x | x | x | -1 | x
Cc1cccc(NC(c2ccc(C)s2)c2ccc3ccc(C)nc3c2O)n1 (stereo unspecified) | 2 | 71µM* | 0% | 2% | 1 | -5%
O=C(O)c1coc(Br)c1 | x | x | x | x | -1 | x
COc1ccccc1N(CC(=O)NCc1ccco1)S(=O)(=O)c1ccc(C)cc1 | -13 | 32µM* | 5% | 2% | 2 | -8%[0.0914 µM]
CCN1CCN(C(c2ccc(C(F)(F)F)cc2)c2ccc3cccnc3c2O)CC1 (stereo unspecified) | 15 | 3.5µM* | u | -1% | 7 | 6%[57.1 µM]
Cc1nc([N+](=O)[O-])c(Br)n1CC(=O)c1ccc(Br)cc1 | 20 | 11µM* | -60% | -1% | -2 | 4%
N#C/C(=C/c1ccc(N2CCOCC2)o1)c1ccc(Br)cc1 | 0 | 11µM* | -68% | -6% | 13 | -17%
Cc1ccccc1NC(=O)CN(Cc1ccc2c(c1)OCO2)C1CCCC1 | x | x | x | x | 11 | x
CCC(C)Cc1c(C)sc2nc(CNc3ccc(NC(C)=O)c(Cl)c3)[nH]c(=O)c12 (stereo unspecified) | x | x | x | x | 2 | x
CC(=O)c1cccc(OCc2cc(C(=O)N(C)CCC3CCOCC3)no2)c1 | 3 | 8.9µM* | -15% | 0% | -3 | 7%
